About 79,000 compounds went through this panel and 15% of them were active in at least one assay; those are over-represented in the sample as a whole. Calls of active or inactive are those of the source. Cut-off read from the data, not from the text of the source: active = growth inhibition above about 70%; inactive = the rest.
Experiments:
[1] = NCI Yeast Anticancer Drug Screen. Data for the rad50 strain (AID 155);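 note: 0% = growth of vehicle-only cultures of the same strain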; settings: S. cerevisiae rad50 strain growth inhibition; at 50.0 µM; stronger effect = higher value
How it was run: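 Inhibition values express reduced yeast growth in compound-treated cultures relative to vehicle-treated controls.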

[2] = NCI Yeast Anticancer Drug Screen. Data for the mec2-1 strain (AID 157); settings: S. cerevisiae mec2-1 strain, at 50.0 µM, stronger effect = higher value
How it was run: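 Readout is yeast growth inhibition, normalised to vehicle-treated controls, in the mec2-1 strain exposed to compound.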

[3] = NCI Yeast Anticancer Drug Screen. Data for the sgs1 mgt1 strain (AID 161);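 note: 0% = growth of cultures given vehicle only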; settings: S. cerevisiae sgs1 mgt1 strain, at 50.0 µM, stronger effect = higher value
How it was run: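 This yeast growth screen uses a strain with defined DNA-repair lesions; compound-treated growth is compared with vehicle-treated growth.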

[4] = NCI Yeast Anticancer Drug Screen. Data for the cln2 rad14 strain (AID 165);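 note: 0% = growth equal to vehicle treated cultures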; settings: S. cerevisiae cln2 rad14 strain, at 50.0 µM, stronger effect = higher value
How it was run: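 Relative to vehicle controls, growth inhibition of compound-treated cln2 rad14 yeast was recorded.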

[5] = NCI Yeast Anticancer Drug Screen. Data for the bub3 strain (AID 167); settings: S. cerevisiae bub3 mutant strain, at 50.0 µM, stronger effect = higher value
How it was run: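 Steps: expose the mutant yeast strain to compound; grow alongside vehicle-treated cultures; measure growth; express inhibition against the vehicle cultures.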

[6] = NCI Yeast Anticancer Drug Screen. Data for the mlh1 rad18 strain (AID 175); settings: S. cerevisiae mlh1 rad18 strain growth inhibition; at 50.0 µM; stronger effect = higher value
How it was run: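 Test agents were incubated with a yeast strain of defined genotype (DNA damage repair defect). Inhibition of growth was derived by comparison with vehicle-exposed cultures.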

Measured: growth inhibition

Cc1nn(C(=O)c2cccnc2)c(-c2ccccc2)c1N=Nc1ccc(S(=O)(=O)Nc2ncccn2)cc1
inactive: [1] 23.7% | [2] 18.4% | [3] 31.4% | [4] 33% | [5] 0.7% | [6] 42.5%

Cn1ncc2c(=O)[nH]c(NN)nc21
inactive: [1] -8.35% | [2] -4.45% | [3] -4.8% | [4] -17.8% | [5] -0.95% | [6] -1.95%

CN(C)/C=N/NC(=O)C(O)c1ccccc1 (stereo not drawn)
inactive: [1] 10.3% | [2] 2.2% | [3] 4.45% | [4] 18.2% | [5] 34.4% | [6] -19.6%

CCOC(=O)C12CCC(C(=O)OCC)(CC13OCCO3)C1(C2)OCCO1
inactive: [1] 11.1% | [2] 9.95% | [3] 10% | [4] 5.55% | [5] 7.35% | [6] 15.9%

NC(=O)/C(=C\c1ccc(OCc2ccccc2)c(OCc2ccccc2)c1)NC(=O)c1ccccc1
inactive: [1] 41.2% | [2] 22.4% | [3] 44% | [4] 32.6% | [5] -3.65% | [6] 17.7%

Cc1ccccc1OCC(O)COC(=O)CCS(=O)(=O)O (stereo not drawn)
inactive: [1] -25.1% | [2] -7% | [3] -7.85% | [4] 8.1% | [5] 37.2% | [6] -6.3%

CCCCCCCCCCCCS(=O)(=O)O (tested in a mixture with another compound)
inactive: [1] -5.1% | [2] -6% | [3] -9.05% | [4] -12.4% | [5] -22.5% | [6] -12.8%

COc1ccccc1CO
inactive: [1] 0.85% | [2] -13.8% | [3] 3.85% | [4] 13.7% | [5] 13.8% | [6] -1.15%

Nc1ccc2ccc3ccc(N)nc3c2n1
inactive: [1] 36% | [2] 38% | [3] 40.7% | [4] -1.8% | [5] 44.1% | [6] 17.1%

CCOC(=O)c1oc2cc(O)cc(O)c2c(=O)c1-c1ccc(OC)cc1
inactive: [1] 7.8% | [2] -30.4% | [3] 11.6% | [4] 11.1% | [5] 3.1% | [6] 0.35%

O=C(O)c1oc2cccc3c2c1CCC3
inactive: [1] -3.6% | [2] 1.3% | [3] 5.4% | [4] -10.3% | [5] -1.35% | [6] -4.2%

O=C(c1ccc(O)c(C(=O)O)c1)c1ccc(O)c(C(=O)O)c1
inactive: [1] 10.9% | [2] -13.9% | [3] -5.3% | [4] -0.7% | [5] -19.9% | [6] -2.85%

O=C(NN1C(=O)C(Cl)C1c1ccc([N+](=O)[O-])cc1)c1ccccc1O (stereo not drawn)
inactive: [1] -16.2% | [2] -19.2% | [3] -35.7% | [4] -6.45% | [5] -26% | [6] -20.1%

O=c1[nH]c(Nc2cccc(CO)c2)nc2nc[nH]c12
inactive: [1] 5.35% | [2] -11% | [3] -25.8% | [4] 0.9% | [5] -15.7% | [6] -26.4%

CCc1ccccc1NC(=O)COc1ccc(Cl)cc1
inactive: [1] 5.7% | [2] 29.2% | [3] 18.8% | [4] 0.45% | [5] 34.2% | [6] 1.1%

O=C(c1ccccc1Cl)c1ccc2ccccc2c1C(=O)O
inactive: [1] 2.5% | [2] -0.55% | [3] -0.6% | [4] 6% | [5] -10% | [6] 2.95%

CCSCCCCSCC
inactive: [1] -2.85% | [2] -34.4% | [3] -15.7% | [4] 3.35% | [5] 6.3% | [6] -2.2%

O=[N+]([O-])c1cc2c3ccccc3ccc2c2ccccc12
inactive: [1] -5.6% | [2] 6.95% | [3] 12.2% | [4] -78.8% | [5] 19.6% | [6] 21.6%

COc1cc(CC2c3cccc(Oc4ccc(C)cc4)c3CCN2C)ccc1Oc1ccc(C)cc1 (stereo not drawn)
active: [1] 98% | [2] 98.2% | [3] 98.7% | [4] 96.5% | [5] 97.4% | [6] 98%

Cn1c2cc(Cl)c(Cl)cc2nc2cc3c(cc21)c(Cl)c(=O)c1cc2cc(Cl)c(Cl)cc2cc13
inactive: [1] 31.8% | [2] 8.65% | [3] 11.3% | [4] 25.9% | [5] -2.85% | [6] 20.3%

CCCCc1ccncc1
inactive: [1] 5.3% | [2] 4.55% | [3] 18.6% | [4] -25.9% | [5] 8.55% | [6] 19.6%

CC(=O)Nc1ccc(NC(=O)c2cccc3ccccc23)cc1
inactive: [1] -5.1% | [2] 13% | [3] 13.8% | [4] -12.8% | [5] 35.4% | [6] 32.1%

O=C(Cc1ccccc1)N(Cc1ccccc1)Cc1ccccc1
active: [1] 96.8% | [2] 98.7% | [3] 98.8% | [4] 91.9% | [5] 92.4% | [6] 97.9%

O=C1CC2(C(=O)N1CN(Cc1ccccc1)Cc1ccccc1)c1ccccc1-c1ccccc12
inactive: [1] 34.5% | [2] 2.1% | [3] -5.55% | [4] 14.1% | [5] -1.1% | [6] 22.4%

C=CCNC(=O)ON1C(=O)CCC1=O
inactive: [1] -19.8% | [2] 3.05% | [3] -35.6% | [4] -8.65% | [5] -22.9% | [6] -39.5%

CN1C(C)(C)NC(=S)C1(C)C
inactive: [1] 26.9% | [2] -18.1% | [3] -5.5% | [4] 11.7% | [5] 1.65% | [6] -9.65%

CSc1nc(NCc2ccc(Cl)cc2)c2[nH]c(C)nc2n1
inactive: [1] 7.7% | [2] -13.6% | [3] 18.4% | [4] -3% | [5] 20.1% | [6] 6.45%

CCCCN(CCCC)CC(O)c1cc(-c2ccc(Cl)c(Cl)c2)nc2c(Cl)cc(Cl)cc12 (stereo not drawn)
inactive: [1] 28.3% | [2] 31.1% | [3] -15.7% | [4] 11.6% | [5] -15.5% | [6] -11.8%

CC(=O)OC1=C(C)C2=C3OC(=O)C(C)=C3CC[C@@]2(C)[C@@H](Cl)[C@@H]1Cl
inactive: [1] 40.9% | [2] -45.9% | [3] -2.6% | [4] -5.85% | [5] -15.2% | [6] -57.9%

CCC(CC)C(=O)OC1CCCCC1C(C)C (stereo not drawn)
inactive: [1] 6.8% | [2] -3.5% | [3] -0.2% | [4] -13.6% | [5] 3.05% | [6] 0.35%

O=C(O)C1(O)CC(O)C(O)C(O)C1 (stereo not drawn)
inactive: [1] 5.25% | [2] -7.05% | [3] -0.25% | [4] -13.8% | [5] 8.55% | [6] -0.8%

CN(C)Cc1cc(Cl)c(O)c(CN(C)C)c1
inactive: [1] -17.6% | [2] -43.5% | [3] -38.4% | [4] 23.7% | [5] -30.6% | [6] 15.1%

O=c1oc2ccc(Cl)cc2c(=O)n1-c1cc(Cl)ccc1[N+](=O)[O-]
inactive: [1] -4.65% | [2] -21% | [3] -6.8% | [4] -11.5% | [5] 0.45% | [6] 21.6%

CC(C)=NNC(=O)c1ccccc1O
inactive: [1] 33.9% | [2] -7.7% | [3] 3.5% | [4] 2.3% | [5] 1.65% | [6] -10.2%

CCCCCCCCCCCCN=Cc1cc(Cc2ccc(O)c(C=NCCCCCCCCCCCC)c2)ccc1O
active: [1] 85.7% | [2] 80.4% | [3] 91.3% | [4] 84.2% | [5] 83.7% | [6] 96%

O=c1nc(N2CCCCCCC2)ccn1C1OC(CO)C(O)C1O (stereo not drawn)
inactive: [1] 4.85% | [2] 14.6% | [3] 8.95% | [4] 6.75% | [5] 6.85% | [6] 8.5%

CN(C)c1ccccc1CCO
inactive: [1] -4.2% | [2] -33.5% | [3] -6.7% | [4] -0.4% | [5] -3.65% | [6] 3.35%

CCCCCCCCCCCCOP(=O)(CC(=O)NCc1cc(C(C)(C)C)c(O)c(C(C)(C)C)c1)OCCCCCCCCCCCC
inactive: [1] -1.55% | [2] 3.3% | [3] 21.9% | [4] -7.3% | [5] -2.9% | [6] -9.9%

Reference: PubChem BioAssay (NCI)
